The results in this text go back to PubChem BioAssay AID618 (Sanford-Burnham Center for Chemical Genomics, 2007).

Molecules are shown by their SMILES. In all, about 87,000 compounds went through this assay and about 540 (0.62%) were called active. The rule behind the calls is not given here. Only a selection was taken, and actives are over-represented in it overall. Results with a measured potency or affinity are listed apart.

The assay can be described thus: MT1-MMP gene expression reporter suppression – cell-based, luciferase reporter, luminescence (AID 618).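 Note: actives suppress MT1-MMP promoter-driven transcription so potencies describe inhibitors.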 Particulars: MT1-MMP promoter luciferase reporter cells.
Turning to `CC(=O)Nc1ccc(NC(=O)c2ccccc2C)cc1`, the result was inactive.
As to `O=S(=O)(N1CCOCC1)n1nnc2ccccc21`, the outcome was inactive.
For the compound `O=C(COc1ccc(Cl)cc1Cl)Nc1ccccn1`, the call was active.
On to `CCOC(=O)N1CCN(C(=O)Cn2cc3c(n2)CCCC3)CC1`, for which the call was inactive.
On to `Cc1ccc(C(=O)N/N=C/c2sc(=O)n(Cc3cccc(C(=O)O)c3)c2Cl)cc1`, for which the result was inactive.
As to `Cc1nn2cc(-c3ccccc3)nc2[nH]c1=O`, the compound was called inactive.
For `Cc1ccc(NC(=O)CSc2nnc(Cn3cnc4ccccc43)o2)c(C)c1`, the outcome was inactive.
`Cc1ccc(-c2nnc(-c3ccccc3)o2)cc1`: the compound was called inactive.
Regarding `Cc1nn2c(CN(C(=O)c3ccco3)c3ccccc3)nnc2c2ccccc12`, the result was inactive.
On to `Cc1cc(C)nc(NC2=NC3CCCCC3N2)n1` (stereo unspecified), for which the compound was classed as inactive.
With `C=CCn1c(SCc2cc(=O)n3ccsc3n2)nc2scc(C3CC3)c2c1=O` the entry was “inactive”; with `Cc1c(C(=O)OC2CCCC2)[nH]c2c1C(=O)CC(c1ccco1)C2` (stereo unspecified), “active”; with `O=C(Oc1ccc2ccccc2c1)c1ccccc1`, “inactive”.
With `c1ccc(CCNc2nc3ccccc3s2)cc1` the entry was “inactive”.
Take `COC(=O)Cc1ccc(NC(=O)c2ccc(C)c(C)c2)cc1`: the compound was classed as inactive.
In the case of `Cc1cccc(-n2ncc3c(N4CCC5(CC4)OCCO5)ncnc32)c1`, the compound was called inactive.
With `COc1ccc(-c2noc(CCC(=O)NCCCN3CCC(Cc4ccccc4)CC3)n2)cc1`, the outcome was inactive.
On to `Cc1cccc(CSC2=NCCN2C(=O)c2ccco2)c1`, for which the outcome was inactive.
In the case of `COc1cc(C2C(C#N)=C(C)NC3=C2C(=O)c2ccccc23)cc(OC)c1OC` (stereo unspecified), the call was active.
For `C/C(N)=C(/C#N)C(=O)COC(=O)COc1ccc(Cl)cc1`, the compound was called inactive.
As to `COC(=O)c1[nH]c2c(c1C)C(=O)CC(c1cccs1)C2` (stereo unspecified), the outcome was inactive.
The same measure for `CCOC(=O)C(C)Oc1cccc2c(=O)n(CC(=O)NCc3ccco3)ccc12` (stereo unspecified): “active”; for `CN(C)S(=O)(=O)c1ccc2nc(NC(=O)c3cccs3)sc2c1`: “inactive”.
With `CCCn1c(N)c(C(=O)CSc2nc(C)cs2)c(=O)[nH]c1=O`, the compound was classed as inactive.
With `COc1cccc(CSc2nc3sc(C)c(C)c3c(=O)n2Cc2ccco2)c1`, the outcome was inactive.
As for `O=C(CCS(=O)(=O)c1cccs1)N1CCCC1`, the outcome was inactive.
For `O=C1CC(=C2c3ccccc3-c3ccccc32)C(=O)N1CCN1CCN(c2ccccc2)CC1`, the compound was called inactive.
The same measure for `O=C1/C(=C\Nc2ccc(OC(F)(F)F)cc2)CCN1c1ncccn1`: “inactive”; for `CCOC(=O)c1[nH]c(C)c(C(=O)Nc2cc(Cl)ccc2C)c1C`: “active”.
With `CCOc1ccc(NC(=O)CCN2CCN(c3ccccc3F)CC2)cc1`, the compound was classed as inactive.
The same measure for `COc1ccc(CCNS(=O)(=O)c2ccc(N3CCCC3=O)cc2)cc1`: “inactive”; for `CC(C)CCOC(=O)C1C(c2ccccc2)C(C(=O)O)C1c1ccccc1` (stereo unspecified): “inactive”; for `O=C(c1ccco1)N1CCN(C(=O)N2c3ccccc3Sc3ccccc32)CC1`: “active”.
In the case of `O=C1CCC(=O)N1CCCCCc1nc(-c2ccccc2)no1`, the outcome was inactive.
For `COC(=O)c1ccc(Oc2cc(C)nc(SC)n2)cc1`, the call was inactive.
With `O=C(O)CCCc1nc(-c2ccccc2)no1`, the outcome was inactive.
Consider `O=C(Nc1ccc(-c2nc3ccccc3o2)cc1)C1CCCO1` (stereo unspecified), for which the call was active.
Consider `COc1ccccc1NC(=O)c1ccc(COc2ccccc2OC)o1`, for which the result was inactive.
In the case of `Cc1ccc(C(=O)N2CCN(c3cccc(Cl)c3)CC2)cc1C`, the compound was classed as inactive.
`COc1cc(OC)cc(-n2nnnc2SCC(=O)N2CCCC2)c1`: the result was inactive.
The same measure for `CCCS(=O)(=O)C(=C(Nc1ccc(OC)cc1)Nc1ccc(OC)cc1)S(=O)(=O)CCC`: “inactive”; for `COc1ccccc1NC(=O)CSc1nnc(-c2ccco2)o1`: “inactive”.
For `CC1=CC(C)(C)Nc2ccc(OC(=O)c3cccnc3)cc21`, the compound was called inactive.
For the compound `O=C(NCCCO)C12CC3CC(CC(C3)C1)C2`, the compound was classed as inactive.
On to `COc1ccc(-c2nc3n(c2Br)CCC3)cc1`, for which the compound was classed as inactive.
For the compound `CC1=CC(C)(C)N(S(=O)(=O)c2ccc(F)cc2)c2ccc(C)cc21`, the compound was called inactive.
Regarding `CC(=O)Nc1cc2nn(-c3ccccc3)nc2cc1Cl`, the compound was called inactive.
Take `Cc1cc(C)n2nc(S(=O)(=O)NC3CCCCC3)nc2n1`: the result was inactive.
For `COc1ccc(-n2nnnc2S(=O)(=O)CC(=O)N2CCCCC2)cc1`, the call was active.
As for `CCCn1c(=O)c2c(c3ccccc31)OCC(=O)N2`, the compound was called inactive.
With `CCN1/C(=C/c2ccc3ccccc3[n+]2CC)C=Cc2ccccc21` the entry was “active”; with `CCN(C(=O)Cc1ccc(Br)cc1)C1CCCCC1`, “inactive”.
For the compound `COc1ccc(CCn2c(-n3nc(C)cc3C)nc3c2c(=O)[nH]c(=O)n3C)cc1`, the outcome was active.
The same measure for `COc1cc(NS(=O)(=O)c2ccc3c(c2)n(C)c(=O)n3C)cc(OC)c1`: “inactive”.
Consider `CCOc1cccc2cc(-c3nnc(-c4ccccc4)o3)c(=O)oc12`, for which the result was inactive.
On to `CCCOc1ccccc1C1CC(=O)Nc2cc3c(cc21)OCCO3` (stereo unspecified), for which the compound was classed as inactive.
On to `CCOc1ccc(NC(=O)c2cnccn2)cc1`, for which the outcome was inactive.
For the compound `CCC(C)C1C(C#N)=C(N)Oc2n[nH]c(-c3ccccc3)c21` (stereo unspecified), the compound was called inactive.
The same measure for `CC(C)c1nnc(NC(=O)c2sc3ccccc3c2Cl)s1`: “inactive”.
As for `CC(C)CC(=O)Nc1cc2nn(-c3ccccc3)nc2cc1Cl`, the outcome was inactive.
Regarding `COc1ccc(-c2nn(C)c3sc(C(=O)NCc4ccco4)cc23)cc1OC`, the compound was called inactive.
For the compound `O=c1cc(-c2ccccc2)[nH]c2ccccc12`, the compound was called inactive.
`Cc1nc2c(ccc3nc(NC(=O)c4ccc(S(=O)(=O)N(C)C)cc4)sc32)s1`: the compound was called inactive.
With `CCOC(=O)c1c(COC(=O)c2ccco2)nc2ccccc2[n+]1[O-]`, the result was inactive.
Consider `COCCCNC(=O)Cn1nnc(-c2ccccc2NC(=O)c2ccccc2F)n1`, for which the compound was classed as inactive.
Consider `Cc1cc(C)n(CCO)c(=O)n1`, for which the compound was called inactive.
The same measure for `CC1CN(Cc2nc3c(c(=O)[nH]c(=O)n3C)n2CC(N)=O)CC(C)O1` (stereo unspecified): “inactive”; for `O=C(O)c1ccc(COc2cccc(CO)c2)cc1`: “inactive”.
The same measure for `Cc1cc(C)c(C)c(OCC(=O)NCC2CCCO2)c1` (stereo unspecified): “inactive”; for `Nc1c(C(=O)Nc2ccccc2)sc2nc3c(c(-c4ccco4)c12)CCC3`: “inactive”; for `CCc1cc(=O)oc2cc(OCC(=O)N3CCc4ccccc43)ccc12`: “inactive”.
In the case of `CCC(=O)Nc1ccc2oc(-c3cccc(C)c3)nc2c1`, the call was active.
Consider `Cc1ccc(OCC(=O)Nc2cccc(O)c2)cc1C`, for which the call was inactive.
With `COc1ccc2c(CC(=O)OCC(=O)c3ccc(F)cc3)coc2c1` the entry was “inactive”; with `Cc1cccn2c(=O)c3cc(C(=O)NCc4ccco4)c(=N)n(CCOCCO)c3nc12`, “inactive”; with `COc1ccc(NC(=O)c2cc(OC)c(OC)c(OC)c2)cn1`, “inactive”.
For the compound `CCCCn1c(CCNC(=O)CCC)nc2ccccc21`, the compound was called inactive.
Regarding `O=C(Nc1ccc(CN2CCOCC2)cc1)c1cccc(F)c1`, the outcome was inactive.
As to `O=C(CN(CC1CCCO1)C(=O)CCC(=O)Nc1nccs1)NCc1ccc2c(c1)OCO2` (stereo unspecified), the outcome was inactive.
The same measure for `COc1cc(C(=O)Nc2cc(C)ccn2)cc(OC)c1OC`: “inactive”; for `COc1cc(SC)ccc1C(=O)Nc1ccccc1`: “inactive”.
For the compound `c1ccc(N2CCN(c3nc4cc5c(cc4s3)OCCO5)CC2)cc1`, the compound was called inactive.
`COCC(C)Nc1ncnc2c1cnn2-c1ccc(Cl)cc1` (stereo unspecified): the compound was classed as inactive.
Regarding `Cn1c(SCC(=O)N2CCOCC2)nc(O)cc1=O`, the compound was called inactive.
Take `COc1cc(C)c(C(C)C)cc1S(=O)(=O)n1cnc(C)c1`: the call was active.
The same measure for `Cc1onc(-c2ccccc2)c1C(=O)Nc1ccccc1N1CCOCC1`: “inactive”; for `CCOCCCn1c(SCC(=O)NC(C)(C)C)nc2ccccc2c1=O`: “inactive”; for `Cc1cc(C(C)(C)C)oc1C(=O)Nc1ccc(CC(=O)O)cc1`: “inactive”.
The same measure for `CCOC(=O)CS(=O)(=O)c1nc(-c2ccccc2)cc(C(F)(F)F)n1`: “inactive”; for `CCCCCOc1ccc(C(=O)C(c2ccccc2)N2CCOCC2)cc1` (stereo unspecified): “inactive”.
In the case of `CCOc1ccc(OCc2cccc(C(=O)N3CCCC3)c2)cc1`, the outcome was inactive.
The same measure for `Fc1ccc(Cn2c(-c3cscn3)nc3ccccc32)c(Cl)c1`: “inactive”; for `CCCC(=O)Nc1ccc(-c2nc3cc(C)c(C)cc3o2)cc1`: “inactive”.
With `c1ccc(N2CCCCC2)c(NC2=NCCC2)c1` the entry was “inactive”.
With `Cc1ccccc1-n1nc(C(=O)c2cccs2)cc(-c2nc3ccccc3[nH]2)c1=N`, the result was inactive.
Regarding `O=C(Cc1ccc(F)cc1)NCCc1ccccc1`, the compound was classed as inactive.
Consider `CC1=CC(C)(C)Nc2ccc(OC(=O)c3ccco3)cc21`, for which the result was active.
In the case of `CN(C)S(=O)(=O)c1ccc(C(=O)Nc2ccc(CCC(=O)N3CCCC3)cc2)cc1`, the call was inactive.
Turning to `O=C(c1ccc(F)cc1)C(CN1CCOCC1)c1ccccc1` (stereo unspecified), the call was active.
The same measure for `Cc1cc2ncn(CC(O)COC3CCCCC3)c2cc1C` (stereo unspecified): “inactive”.
With `CCCOc1ccccc1C1CC(=O)NC2=C1C(=O)CCC2` (stereo unspecified) the entry was “inactive”; with `O=C(CC1CCS(=O)(=O)C1)NC1CCCCC1` (stereo unspecified), “inactive”; with `O=C(Nc1ccc(F)cc1)c1ccccc1F`, “inactive”.
Take `CNC(=O)[C@@]1(C)C=C[C@@H](Cc2ccccc2)N1C(=O)OC`: the call was inactive.
For the compound `CNc1cc(C)nc(-n2nc(C)cc2C)n1`, the call was inactive.
The same measure for `COc1ccc2c(CSc3nc4nc(C)cc(C)n4n3)cc(=O)oc2c1`: “inactive”; for `CCCC/C(O)=C1\C(=O)CC(C)(C)CC1=Nc1ccccc1OC`: “inactive”.
`CCNC1=C(Cl)C(=O)c2ccccc2C1=O`: the call was inactive.
Consider `Cc1cc(S(=O)(=O)Nc2ccc(N(C)C)cc2)c(C)s1`, for which the outcome was inactive.
The same measure for `COC(=O)c1sc(S(=O)(=O)NCc2cccs2)c(C(=O)OC)c1C`: “inactive”; for `CC(CN1CCOCC1)OC(=O)c1ccccc1Br` (stereo unspecified): “inactive”.
`CC(=Nc1ccccc1)C1=C(O)CSC1=O`: the compound was classed as inactive.
Regarding `O=C(Cc1ccccc1)Nc1ccc(NC(=O)c2ccco2)nc1`, the compound was called inactive.
For `CCCc1[nH]n(-c2nc3ccccc3s2)c(=O)c1C=NCC(C)C`, the call was inactive.
On to `CNC(=O)[C@@]1(Cc2ccccc2)C=C[C@@H](C)N1C(=O)OC`, for which the compound was classed as inactive.
Take `CC(=O)c1ccc(OCC(O)CN2CCC(C)CC2)cc1` (stereo unspecified): the result was inactive.
Turning to `C/C(=N/NC(=O)c1cc(C(C)C)[nH]n1)c1cccs1`, the outcome was inactive.
`CCOc1ccc(Br)cc1/C(C)=N\NC1=NCCN1`: the compound was classed as inactive.
`Cc1nnc(NC(=O)CSc2nccn2-c2cccc(C)c2C)s1`: the call was active.
With `O=C1CC(c2ccc3c(c2)OCO3)Sc2nc3ccccc3n21` (stereo unspecified), the result was active.
Take `CC(=O)c1c(C)[nH]c(C(=O)Nc2cc(C)cc(C)c2)c1C`: the compound was classed as inactive.
